# System: RXRa homodimer (NR concentration 180 nM)
# Assay: PBM binding z-score (relative to random genomic background probes); higher = stronger binding; sequences stand for … in GC…GCGATTGACAGCGTAGAATGAAGG
# In short: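 Scanned fluorescence from custom Agilent 4×180K protein-binding microarrays was regression-normalized. Binding z-scores use random background probes as reference. Ligand-free nuclear receptor dimers were incubated on the arrays for 1 h and detected with antibodies against each partner (one per run).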
row,Sequence,PBM binding z-score
1,CAAACTAGGACACAGAGGTCAAAGTCCGTGCGTA,6.42
2,CGTCCAAGGTGAATGCTAGGTCAGTGAAAGCATT,1.02
3,TTTTGTAGATCAGCAGGTTAAGAAAGCTGGCCAA,0.104
4,TGAATGAGGTTAGAGATCAGGGAACGTGGCGTCG,1.71
5,TCATATAGGTAAATGCCAGGTGAAAGTCCGATCT,0.912
6,CCTACTGGGCCACAAAAGGTCATTGATTCAGTGA,4.76
7,CATACTGGGCCATCAGGTCATTGATATCAACGTT,1.61
8,ATATGTAGGTTACATCCGCGTCATTCAGGCTATG,0.901
9,GCAGACAGGTGAAACGCAGGTAACTTAGGGTGGC,0.754
10,ATATGTAGGTTAGCTGGGGTCTTTCAGACTAGGC,0.914
11,GCTTGTAGATCAATGTTAAGAAAGACTAAGCTAA,-0.609
12,ACCCGGAGGACAAAGGTCAGAGCTACGCCAGTGA,4.97
13,ACTTACGGGTCAACGATGTTATAGCACGCGTATA,5.56
14,CCTACTGGGCCACGAAAGATCATTGATTCAGTGA,0.0459
15,CCTACTGGGCCATCAGGTCCTTGATATCAACGTT,-0.412
16,GCTTCTAGATCAAGGTTAAGAAAGACTAAGCTAA,0.547
17,CAAACTAGGTCACCGGAAGCTCAAAGTCCGCATG,3.81
18,CGTCAAAGTTCAACTAAGGGAACGTAAAGCACGC,5.21

# Source: the supplement of paper PMC6555819
